From PubChem BioAssay AID2391 (Southern Research Specialized Biocontainment Screening …, 2010)
Screen size: about 310,000 compounds; about 410 (0.13%) were called active. About 2% were inconclusive and are not listed. How the calls were made is not given here. Not all results are given here. Potency and affinity values are given separately.

assay: inhibition of RSV-induced cytopathic effect – HEp-2 cells, primary 10 µM value included (AID 2391); conditions: at 10 µM, stronger effect = higher value

CPE inhibition, inactive:
Cc1cc(NC(=O)CCC(=O)N(CC(=O)NCC2CCCO2)c2cccc(F)c2)no1 (stereo unspecified) 0.87%
CC(=O)NC1(C(F)(F)F)C(=O)Nc2c1c(=O)[nH]c(=O)n2-c1ccccc1 (stereo unspecified) -0.08%
CCCCCCC(=O)N1CCC(c2nc3c(nnn3Cc3ccccc3Cl)c(=O)[nH]2)CC1 -3.63%
Cc1ccc(Nc2ccc(S(=O)(=O)N3CCOCC3)cc2[N+](=O)[O-])cc1C 7.23%
CC1=Nc2cc(C(=O)N3CCCCC3)ccc2Sc2ccc(C)cc21 4.9%
CC1=Nc2cc(C(=O)N3CCCC3)ccc2Sc2ccc(C)cc21 3.72%
COc1ccc(N2CCN(c3nc(C)c(C)c(=O)[nH]3)CC2)cc1 1.02%
COCCOc1cc(NC(=O)CS(=O)CC(=O)N(C)C)c(Cl)cc1Cl (stereo unspecified) 1.9%
O=C(Nc1ccccc1)c1ccc(NC(=O)C2CC2)cc1 2.88%
O=C(Nc1ccc(Nc2ccccc2)cc1)C1CC1 0.83%
CNC(=O)CO/N=C/c1ccc(N(C)C)cc1 2.24%
COc1ccc2cc(CN(Cc3cccnc3)S(=O)(=O)c3ccccc3)c(=O)[nH]c2c1 5.1%
CCCNC(=O)c1cc(S(=O)(=O)N2CCCCC2)ccc1N1CCOCC1 -0.63%
CCn1c(-c2nonc2NC(=O)c2ccccc2)nc2ccccc21 -1.62%
CCC(=O)Nc1nonc1-c1nc2ccccc2n1CC(C)C 4.88%
CC(C)NC(=O)CSc1ccccc1C(=O)NNC(=O)Cn1ccc(C(F)(F)F)n1 -1.83%
CCOc1ccc(C(C)=O)cc1CN1C(=O)NC2(CCCCCC2)C1=O -0.88%
CCOC(=O)c1nn(-c2ccccc2)c(=O)cc1OCC(=O)Nc1cc(C)ccc1OC 0.86%
O=C(NCc1cccs1)C1CCN(C(=O)NCc2ccccc2)CC1 0.51%
CCN1C(=O)/C(=C2/C(=O)N3c4c(cc(OC(C)=O)cc42)C(C)=CC3(C)C)SC1=S 7.27%
COc1cc2c3c(c1)/C(=C1/SC(=S)NC1=O)C(=O)N3C(C)(C)C=C2C 17.4%
Cc1ccc(OCCNC(=O)CCc2ccccc2)cc1C -0.93%
CCc1nccn1S(=O)(=O)c1ccc2ccccc2c1 1.31%
O=C(N/N=C/c1cccnc1)c1cc(C2CC2)nc2ccccc12 1.57%
Cc1cc(C)c2nc(SCC#N)cc(C)c2c1 11.1%
C/C(N)=C(/C#N)C(=O)CSc1cc(C)c2ccccc2n1 12.3%
CC(C)S(=O)(=O)CC(=O)c1ccc(Cl)cc1 1.72%
O=C(Cn1c2ccccc2c2nc3n(c(=O)c21)CCS3)Nc1ccccc1 0.68%
Cc1ccc(C(=O)Nc2ccc3c(c2)C(=O)NC3=O)cc1 3.34%
COc1cc(-c2nnc(SCc3ccccc3Cl)o2)cc(OC)c1OC 10.5%
COc1cc(OC)cc(-c2nnc(SCc3c(F)cccc3Cl)o2)c1 9.5%
CCc1nn(CC(=O)NCCCN(Cc2ccccc2)C(C)C)c(=O)c2cc3sccc3n12 3.25%
CC(OC(=O)CSc1ccc(F)cc1)C(=O)NC1(C#N)CCCCC1 (stereo unspecified) 1.61%
CC(C)(C)SCCNS(=O)(=O)c1ccccc1 2.31%
COc1ccc(C(=O)N/C(=C/c2cccs2)C(=O)NN)cc1OC 0.82%
COc1ccc(/C=C(/NC(=O)c2ccccc2)c2nc3ccccc3[nH]2)cc1OC 1.75%
Cc1ccc(C(=O)N/C(=C\c2cccs2)c2nc3ccccc3[nH]2)cc1 1.69%
O=C(N/C(=C/c1cccs1)c1nc2ccccc2[nH]1)c1ccccc1 -0.44%
Cc1ccc2oc(C(=O)Nc3ccc(S(=O)(=O)Nc4ncccn4)cc3)c(C)c2c1 1.95%
Cc1cc(C)c(C(=O)Nc2ccc(S(=O)(=O)Nc3onc(C)c3C)cc2)c(C)c1 0.27%
Cc1ccc2oc(C(=O)Nc3ccc(S(=O)(=O)Nc4onc(C)c4C)cc3)cc(=O)c2c1 1.61%
Cc1ccc2c(=O)cc(C(=O)Nc3ccc(S(=O)(=O)Nc4onc(C)c4C)cc3)oc2c1 1.69%
O=C(N/N=C/c1cc2c(cc1Cl)OCO2)c1cccc(Br)c1 0.51%
COc1ccc(C(c2nnnn2Cc2ccccc2)N2CCN(c3nc4ccccc4s3)CC2)cc1OC (stereo unspecified) 8.79%
CNC(=O)NC(=O)COC(=O)/C=C/c1cccc(Br)c1 4.26%
COC(=O)c1cccc(CSc2nc(-c3ccccc3)c(C#N)c(=O)[nH]2)c1 -0.22%
c1ccc(OCCOc2ncnc3ccccc23)cc1 2.27%
c1ccc(CSc2ncnc3ccccc23)cc1 -0.1%
O=C(COc1ncnc2ccc(Br)cc12)NC1CCCC1 -0.78%
COCCNC(=O)COc1ncnc2ccc(Br)cc12 0%
O=C(COc1ncnc2ccccc12)NCCc1ccccc1 4.07%
N#CCSc1ncnc2ccccc12 0.16%
CCOC(=O)c1c(C)c(C(=O)Nc2ccc3c(c2)OCCO3)c(C)n1C -0.46%
N#Cc1nc(-c2ccco2)oc1NCc1ccco1 1.01%
O=C(COc1ccccc1)Nc1ccccc1C(=O)NCc1ccco1 -0.74%
COc1ccc(NC(=O)CN(C)C(=O)c2ccc3[nH]c4c(c3c2)CC(C)CC4)cc1 (stereo unspecified) 6.52%
CC1CCc2[nH]c3ccc(C(=O)N(C)CC(=O)Nc4ccc(F)cc4)cc3c2C1 (stereo unspecified) 5.53%
CCOc1cccc2c1OC1(C)CC2NC(=O)N1c1ccc(OC)cc1 (stereo unspecified) 0.71%
C=CCN(c1ccc(F)cc1)S(=O)(=O)c1cc(C(=O)OCC(=O)N(C)C2CCS(=O)(=O)C2)ccc1Cl (stereo unspecified) 0.97%
CCC(=O)NC(=S)Nc1ccc(NC(=O)COc2ccc(Cl)cc2Cl)cc1 3.92%
CCC(=O)NC(=S)Nc1ccc(NC(=O)COc2ccccc2)cc1 -0.96%
